CHO-K1 Ca PAM: nonselective activator or artifact in parental CHO-K1 calcium assay | AID 602247 | ATP EC20, Fluo-8 calcium fluorescence; 0% at ATP EC20, 100% at ATP max | 0.02% of 360,000 active | activation, % at 3 µM;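 active = activation above the run cutoff, the mean activation of all test compounds plus 3 SD, cut at about 40% in these data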;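 also: peak over basal fluorescence ratio in a 140 s read after ATP addition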
CHRM1 antagonist: antagonists of human M1 muscarinic receptor | P11229 | CHO-K1 hM1, Fluo-8 calcium fluorescence, ACh EC80 antagonist | inhibition, % at 3 µM | 1.3% of 360,000 active | AID 588852;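 active = percent inhibition above its own plate's cutoff, namely the mean of that plate's compound wells plus 3 SD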;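 also: peak over basal fluorescence ratio during 140 s after agonist addition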
Target sequence (P11229 whole entry, looked up): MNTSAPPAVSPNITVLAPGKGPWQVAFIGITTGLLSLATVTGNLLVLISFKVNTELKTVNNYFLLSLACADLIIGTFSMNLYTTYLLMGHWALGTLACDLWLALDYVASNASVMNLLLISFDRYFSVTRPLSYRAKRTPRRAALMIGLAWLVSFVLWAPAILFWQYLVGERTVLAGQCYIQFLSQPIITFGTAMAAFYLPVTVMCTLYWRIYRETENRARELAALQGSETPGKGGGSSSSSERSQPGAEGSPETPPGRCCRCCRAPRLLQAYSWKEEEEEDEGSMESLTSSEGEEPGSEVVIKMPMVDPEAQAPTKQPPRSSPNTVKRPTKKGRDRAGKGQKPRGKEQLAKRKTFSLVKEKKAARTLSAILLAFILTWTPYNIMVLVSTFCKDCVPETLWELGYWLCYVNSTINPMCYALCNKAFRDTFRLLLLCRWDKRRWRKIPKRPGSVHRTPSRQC
CHRM1 PAM: human CHRM1 positive allosteric modulation; P11229; CHO-K1 hM1, Fluo-8 calcium fluorescence, ACh EC20; 0% = ACh EC20, 100% = maximal ACh; activation, % at 3 µM; 0.088% of 360,000 active; AID 588819; in the data active = activation above about 19%, passing the limit was not always enough
CHO-K1 Ca antag: counter-screen for M1 antagonists: effect in parental CHO-K1 cells; ATP-induced calcium, Fluo-8 fluorescence; 0.6% of 360,000 active; inhibition, % at 3 µM; AID 602250;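 active = inhibition above a per-plate cutoff, the plate's mean sample inhibition plus 3 SD, cut at about 24% in these data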
CHO-K1 Ca ag: nonselective activator or artifact in parental CHO-K1 cells | Fluo-8 calcium fluorescence; scaled to maximal ATP response, vehicle zero | activation, % at 3 µM | 0.48% of 360,000 active | AID 602248; in the data active = activation above about 15%;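 also: untransfected CHO-K1 host cells lacking M1 receptor as counterscreen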
M1 ag: activates human CHRM1 receptor. CHO-K1 hM1, Fluo-8 calcium fluorescence, agonist mode; 0% DMSO, 100% acetylcholine EC100. 0.33% of 360,000 active. P11229. activation, % at 3 µM;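 active = activation above the run's mean compound activation plus 3 SD, cut at about 16% in these data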;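 also: peak over basal fluorescence ratio within a 140 s kinetic read after compound addition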
A number is an active result; 0 = inactive. Sampled rows, rich in hits. Any-hit rate of the full collection: about 2.4%.

SMILES | CHO-K1 Ca PAM | CHRM1 antagonist | CHRM1 PAM | CHO-K1 Ca antag | CHO-K1 Ca ag | M1 ag
CCCCC(CC)C(=O)Nc1ncc([N+](=O)[O-])s1 (stereo not drawn) | 0 | 49.5 | 0 | 25.8 | 0 | 0
COc1ccc2cc1Oc1ccc(cc1)C[C@H]1c3cc(c(OC)cc3CCN1C)Oc1c(OC)c(OC)cc3c1[C@H](C2)N(C)CC3 | 0 | 91 | 0 | 0 | 0 | 0
CCN(CC)CCNC(=O)C(=O)Nc1ccc2c(c1)N(S(=O)(=O)c1cccs1)CCC2 | 0 | 0 | 0 | 0 | 0 | 0
COc1cc(/C=C2/S/C(=N/S(=O)(=O)c3ccccc3)NC2=O)c([N+](=O)[O-])cc1OC | 0 | 0 | 0 | 0 | 0 | 0
O=C(NNC(=S)NC(=O)c1ccc(Br)cc1)c1cccc([N+](=O)[O-])c1 | 0 | 0 | 0 | 0 | 21 | 35
CCCCNc1c(-c2ccc(OC)c(Sc3ccc(OC)cc3)c2)nc2ccccn12 | 0 | 50 | 0 | 0 | 0 | 0
COc1cc(NC(=O)CSc2ncnc3sc4c(c23)CCC(C)C4)c(C(=O)O)cc1OC (stereo not drawn) | 0 | 0 | 0 | 0 | 0 | 0
Cc1cccn2c(=O)nc(SCC(=O)Nc3ccc4c(c3)OCO4)nc12 | 0 | 0 | 0 | 0 | 0 | 0
O=C(Cn1c(=O)cnc2ccccc21)N1CCN(S(=O)(=O)c2ccccc2Br)CC1 | 0 | 0 | 0 | 0 | 0 | 0
Cc1ccc(C(=O)N2CCc3cc4c(cc3C2C)OCCCO4)cc1 (stereo not drawn) | 0 | 0 | 0 | 0 | 0 | 0
COc1cc(-c2cc(C(=O)Nc3ccccc3N3CCOCC3)c3ccccc3n2)cc(OC)c1OC | 0 | 0 | 0 | 0 | 0 | 0
Cc1onc(-c2ccccc2)c1C(=O)NC(=S)NNC(=O)c1ccccc1O | 0 | 0 | 0 | 0 | 77 | 74
Cc1cccc(N2CC(C(=O)Nc3ccc(S(=O)(=O)Nc4nccs4)cc3)CC2=O)c1C (stereo not drawn) | 0 | 0 | 0 | 0 | 0 | 0
CCCNC(=S)NC1CC2CCCC(C1)N2Cc1ccc(F)cc1 (stereo not drawn) | 0 | 48 | 0 | 0 | 0 | 0
O=C(COC(=O)c1ccc(F)cc1F)NCCNC(=O)COC(=O)c1ccc(F)cc1F | 0 | 0 | 0 | 0 | 0 | 0
O=C(Cc1cccc2ccccc12)Nc1ccc(N2CCOCC2)cc1 | 0 | 0 | 0 | 0 | 0 | 0
CCCCCC1CC(=O)NC1(C(=O)OCC)C(=O)OCC (stereo not drawn) | 0 | 40.0 | 0 | 0 | 0 | 0
CS(=O)(=O)N1CCCC(C(=O)Nc2cccc(F)c2)C1 (stereo not drawn) | 0 | 0 | 32.0 | 0 | 0 | 0
Cc1ccc2nc(NC(=O)CN3C(=O)NC4(CCCCC4)C3=O)sc2c1 | 0 | 0 | 0 | 0 | 0 | 0
CC1CCC(C(C)C)C(OC(=O)Cn2c(-c3ccc(Cl)cc3)[n+](C)c3ccccc32)C1 (stereo not drawn) | 0 | 42 | 0 | 0 | 0 | 0
Nc1cc(C(=O)OCC(=O)Nc2cccc(S(=O)(=O)N3CCOCC3)c2)ccc1Cl | 0 | 0 | 0 | 0 | 0 | 0
CCOC(=O)C1CCCN(c2cc(=O)n(Cc3ccc(F)cc3)c(=O)[nH]2)C1 (stereo not drawn) | 0 | 0 | 0 | 0 | 0 | 22
CC(NC(=O)C1CCCN1S(=O)(=O)c1ccccc1)c1ccccc1 (stereo not drawn) | 0 | 0 | 0 | 0 | 0 | 0
COc1ccc(CNS(=O)(=O)NCc2ccc(C)cc2)cc1OC | 0 | 0 | 0 | 0 | 19.3 | 0
CN(C)C(CNC(=O)c1ccc(C2SCCS2)cc1)c1ccccc1 (stereo not drawn) | 0 | 38 | 0 | 0 | 0 | 0
SMILES | CHO-K1 Ca PAM | CHRM1 antagonist | CHRM1 PAM | CHO-K1 Ca antag | CHO-K1 Ca ag | M1 ag
FC(F)(F)c1cccc(CNC2c3ccccc3-c3ccccc32)c1 | 0 | 0 | 0 | 0 | 0 | 0
CCCCCCCCCC[n+]1cccc(C(=O)N(CC)CC)c1 | 0 | 42 | 0 | 0 | 0 | 0
O=C(O)C(Oc1ccc(Cl)cc1)c1ccc(Cl)cc1 (stereo not drawn) | 0 | 0 | 0 | 0 | 0 | 0
COc1cc(C(=S)N2CCCCC2)ccc1OCC(=O)Nc1ccc(F)cc1 | 0 | 0 | 0 | 0 | 0 | 0
S=C(Nc1cc(Cl)cc(Cl)c1)NC1CCN(Cc2ccccc2)CC1 | 0 | 0 | 0 | 25 | 17 | 0
Cc1cc(C)c(C)c(OCCN2CC(C)OC(C)C2)c1 (stereo not drawn) | 0 | 0 | 0 | 0 | 0 | 0
CC(C)CN(C(=O)c1ccc(N2CCCC2=O)cc1)c1c(N)n(Cc2ccccc2)c(=O)[nH]c1=O | 0 | 0 | 0 | 0 | 0 | 0
COC(=O)c1ccc(CN2CCCC(C(=O)c3cc(F)ccc3OC)C2)cc1 (stereo not drawn) | 0 | 0 | 0 | 0 | 0 | 0
C=CCNC(=S)NNC(=O)c1cccn(Cc2cccc(Cl)c2)c1=O | 0 | 21 | 0 | 0 | 0 | 0
CC1=CC2C(C3C=CC2(C)C(=O)C3(C)O)C(C)(O)C1=O (stereo not drawn) | 0 | 0 | 0 | 0 | 0 | 0
O=C(CC(=O)N/N=C/c1ccccc1)NCc1ccccc1 | 0 | 0 | 0 | 0 | 17.3 | 0
OCCN1CCN(CC/C=C2/c3ccccc3Sc3ccc(C(F)(F)F)cc32)CC1 | 0 | 0 | 0 | 0 | 0 | 0
O=C(O)c1ccc2nc(-c3ccccc3)sc2c1 | 0 | 0 | 0 | 29 | 0 | 0
COc1ccc(CCNC(=O)c2cc(-c3ccccn3)nc3c(Cl)cccc23)cc1OC | 0 | 0 | 0 | 0 | 0 | 0
Cc1cc(NC(=O)CS(=O)(=O)c2cn(Cc3cccc(F)c3)c3ccccc23)no1 | 0 | 0 | 0 | 0 | 0 | 17
CCOC(=O)c1cnc(N2CCN(c3ccccc3)CC2)[nH]c1=O | 0 | 0 | 0 | 0 | 0 | 0
COc1ccc(C(=O)C2CCCN(C3Cc4ccccc4C3)C2)c(OC)c1 (stereo not drawn) | 0 | 29 | 0 | 0 | 0 | 0
COc1ccc(NC2=NCC(=O)N2Cc2cccs2)cc1 | 0 | 0 | 0 | 0 | 0 | 0
Cn1nc(C(F)(F)F)c(C(=O)Nc2ccc(F)cc2F)c1Sc1cccc(Cl)c1 | 0 | 0 | 0 | 0 | 0 | 0
COc1ccc(C(=O)OCCN2CCCCC2)cc1 | 0 | 0 | 0 | 0 | 0 | 0
O=C(OCCCOC(=O)c1cc[n+]([O-])cc1)c1cc[n+]([O-])cc1 | 0 | 0 | 26 | 0 | 0 | 0
Fc1cccc(Nc2c3c(nc4ccccc24)CCC3)c1 | 0 | 0 | 0 | 0 | 0 | 0
CC1CN(C(=O)COC(=O)c2ccc(Cl)c(S(=O)(=O)N3CCCCC3)c2)CC(C)O1 (stereo not drawn) | 0 | 0 | 0 | 0 | 20 | 0
CN1CCCN(C(c2ccccc2)c2ccc(Cl)cc2)CC1 (stereo not drawn) | 0 | 99.7 | 0 | 0 | 0 | 0
CCN(CC)c1ccc2c(Cl)c(Br)c(=O)oc2c1 | 0 | 78.1 | 0 | 73.2 | 53.4 | 49.3
CCn1cc(/C=C(\NC(=O)c2ccccc2F)C(=O)NCCN2CCOCC2)c2ccccc21 | 0 | 0 | 0 | 0 | 0 | 0
CCCN(CCC)C(=O)CC(c1ccccc1)c1ccc(C)cc1O (stereo not drawn) | 0 | 0 | 0 | 0 | 0 | 0
Cc1cn([C@@H](CCCCNC(=O)OC(C)(C)C)C(=O)NCCCCCCCCCCC(=O)N2CCN(C(=O)OC(C)(C)C)CC2)nn1 | 0 | 44 | 0 | 0 | 16 | 0
CCOc1cc(C(=O)N2CCCC2)cc(OCC)c1OCC | 0 | 0 | 0 | 26 | 0 | 0
CCOC(=O)C1(CCCc2ccccc2)CCN(Cc2nccn2CC)CC1 | 0 | 48.4 | 0 | 0 | 0 | 0

Screens as filed in PubChem BioAssay.
